Test results published in PubChem BioAssay.
Calls of active or inactive are those of the source. Unless noted, the rule behind the calls is not given here.

Legend:
[1] = test system: Wnt5a (protein binding on small-molecule microarray); test: small molecules binding Wnt5a protein – biophysical, small-molecule microarray, 635/667 nm fluorescence, primary screen (AID 1142); settings: 635 nm fluorescence, higher = more signal;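 note: fluorescence read at 667 nm with signal to noise per printed feature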
[2] = ATP-based viability of Huh7 replicon cells – cell-based, CellTiter-Glo luminescence, basal, 48 h, cytotoxicity control for HCV replication inhibitor project, primary screen (AID 1143); settings: higher = more signal, called active from +8 up or from −8 down;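 note: Huh7 hepatoma cells carrying a hepatitis C replication reporter with no stimulus; test concentration not given here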
[3] = Pseudomonas biofilm growth suppression – PAO1 strain, BacTiter-Glo luminescence, LB-PBS, primary screen (AID 1144); settings: P. aeruginosa PAO1 biofilm, 12 h, higher = more signal
[4] = basal CRE-LacZ reporter activity in PC12 – cell-based, unstimulated, primary screen (AID 1145); settings: no forskolin, luminescence, 4.5 h, higher = more signal, called active from +8 up or from −8 down
[5] = forskolin-driven CRE-LacZ activity in PC12 – cell-based, CRE-LacZ reporter, forskolin-stimulated, primary screen (AID 1146); settings: luminescence, 4.5 h, higher = more signal, called active from +8 up or from −8 down;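 note: PC12 cells with 6xCRE LacZ reporter stimulated by forskolin 10 µM; beta-galactosidase reporter signal reflecting CREB driven transcription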
[6] = molecular target: Streptavidin (Streptomyces avidinii) (UniProt P22629); test: compounds binding control protein streptavidin – biophysical, small-molecule microarray, 635/667 nm fluorescence, artefact control for SMM compound annotation, primary screen (AID 1147); settings: higher = more signal;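 note: signal reflects streptavidin binding to arrayed compounds as a control protein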
[7] = probe aInhba binding on compound microarray – biochemical, small-molecule microarray, 635/667 nm fluorescence, primary screen (AID 1148); settings: higher = more signal;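 note: score merges 667nm spot fluorescence with signal-to-noise for antibody binding to printed compounds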
Torsin-1A (Homo sapiens) [8] = molecular target: Torsin-1A (Homo sapiens) (UniProt O14656); test: TOR1A wild-type binding on microarray – cell lysate, small-molecule microarray, lysate, 635/667 nm, primary screen (AID 1149); settings: COS7 hTOR1A-WT lysate, 635 nm fluorescence, higher = more signal
Torsin-1A (Homo sapiens) [9] = molecular target: Torsin-1A (Homo sapiens) (UniProt O14656); test: torsin A mutant lysate binding on microarrays – cell lysate, small-molecule microarray, COS7 lysate, 635/667 nm fluorescence, primary screen (AID 1150); settings: COS7 hTOR1A mutant lysate, 635 nm fluorescence, higher = more signal;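 note: score pools 667 nm emission and signal to noise measuring lysate protein binding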
[10] = test system: Sonic hedgehog protein (Shh); test: Sonic hedgehog microarray binding compounds – biochemical, small-molecule microarray, 635/667 nm fluorescence, primary screen (AID 1151); settings: 635 nm fluorescence, higher = more signal;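 note: Shh protein binding to compounds spotted on small-molecule microarray slides; score combines spot fluorescence intensity with signal-to-noise across triplicate slides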
[11] = optical density shifts of acrAB sulA E. coli – strain DRC41, OD650, 48 h, E. coli filamentation inducer project, primary screen (AID 1152); settings: higher = more signal, called active from +8 up or from −8 down;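 note: E. coli MC1000 strain DRC41 lacking acrAB efflux pump and sulA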
[12] = probe aLefty1 binding on compound microarray – biochemical, small-molecule microarray, 635/667 nm fluorescence, primary screen (AID 1153); settings: higher = more signal;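 note: score merges spot fluorescence with signal-to-noise ratio from the scanned slide images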
[13] = plasmodial surface anion channel blockers, osmotic lysis – cell-based, P. falciparum Indochina, OD700, 1 h, primary screen (AID 1154); settings: P. falciparum Indochina infected RBC osmotic lysis, higher = more signal, called active from +8 up or from −8 down
[14] = plasmodial surface anion channel blockers, osmotic lysis – cell-based, P. falciparum Indochina, OD700, 2 h, primary screen (AID 1155);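 note: lysis reports solute entry through the parasite surface anion channel PSAC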; settings: P. falciparum Indochina infected erythrocytes, higher = more signal, called active from +8 up or from −8 down
[15] = changes in parasitized red cell lysis, either direction – P. falciparum Indochina, OD700, 3 h, PSAC antagonist project, primary screen (AID 1156); settings: P. falciparum-infected erythrocytes, osmotic lysis, higher = more signal, called active from +8 up or from −8 down
[16] = plasmodial surface anion channel blockers, osmotic lysis – cell-based, P. falciparum Indochina, OD700, 18 h, primary screen (AID 1157); settings: P. falciparum Indochina infected erythrocytes, osmotic lysis OD700, 18 h; higher = more signal, called active from +8 up or from −8 down
[17] = S6 kinase pathway phospho-S6 level changes – cell-based, A549, cytoblot, luminescence, serum-stimulated, primary screen (AID 1158); settings: 5 h, higher = more signal;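 note: serum-stimulated A549 lung adenocarcinoma cells; signal is phosphorylated S6 detected by cytoblot immunostaining with HRP secondary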
[18] = molecular target: NADPH oxidase 2 (Homo sapiens) (UniProt P04839); test: compounds shifting NOX2 Amplex Red fluorescence – cell-based, HEK293-NOX2, PMA-stimulated, NOX inhibitor project, primary screen (AID 1159); settings: 45 min, higher = more signal, called active from +8 up or from −8 down; note: test concentration not given here
[19] = molecular target: NADPH oxidase 4 (Homo sapiens) (UniProt Q9NPH5); test: compounds shifting NOX4 Amplex Red fluorescence – cell-based, HEK293-NOX4, tetracycline-induced, NOX inhibitor project, primary screen (AID 1160); settings: HEK293-NOX4, Amplex Red H2O2 fluorescence, 45 min; higher = more signal, called active from +8 up or from −8 down
[20] = molecular target: NADPH oxidase 5 (Homo sapiens) (UniProt Q96PH1); test: compounds shifting NOX5 Amplex Red fluorescence – cell-based, HEK293-NOX5, NOX inhibitor project, primary screen (AID 1161); settings: HEK293-NOX5, ionomycin, 45 min, higher = more signal
Sequence of NADPH oxidase 5 (Homo sapiens) (Q96PH1 whole entry, looked up): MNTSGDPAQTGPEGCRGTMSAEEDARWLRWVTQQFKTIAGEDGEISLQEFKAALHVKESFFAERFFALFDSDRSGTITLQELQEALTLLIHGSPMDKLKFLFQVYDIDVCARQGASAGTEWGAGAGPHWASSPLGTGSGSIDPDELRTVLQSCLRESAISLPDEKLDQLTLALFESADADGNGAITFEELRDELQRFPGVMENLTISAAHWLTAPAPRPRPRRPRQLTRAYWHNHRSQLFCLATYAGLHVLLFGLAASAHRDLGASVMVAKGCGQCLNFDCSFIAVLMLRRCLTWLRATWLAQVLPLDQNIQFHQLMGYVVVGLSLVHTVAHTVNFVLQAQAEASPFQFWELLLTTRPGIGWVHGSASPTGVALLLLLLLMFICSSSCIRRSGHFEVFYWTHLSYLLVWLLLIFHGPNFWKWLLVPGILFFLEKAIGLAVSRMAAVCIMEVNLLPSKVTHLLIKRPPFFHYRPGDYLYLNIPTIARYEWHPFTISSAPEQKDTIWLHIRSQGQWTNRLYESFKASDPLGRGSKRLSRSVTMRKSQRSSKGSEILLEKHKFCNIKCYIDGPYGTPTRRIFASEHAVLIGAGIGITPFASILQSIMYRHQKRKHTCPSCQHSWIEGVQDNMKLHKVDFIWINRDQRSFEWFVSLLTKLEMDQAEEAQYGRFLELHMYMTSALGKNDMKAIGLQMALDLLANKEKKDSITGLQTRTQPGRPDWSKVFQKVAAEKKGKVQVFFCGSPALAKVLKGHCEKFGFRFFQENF

Sequence of Torsin-1A (Homo sapiens) (O14656 whole entry, looked up): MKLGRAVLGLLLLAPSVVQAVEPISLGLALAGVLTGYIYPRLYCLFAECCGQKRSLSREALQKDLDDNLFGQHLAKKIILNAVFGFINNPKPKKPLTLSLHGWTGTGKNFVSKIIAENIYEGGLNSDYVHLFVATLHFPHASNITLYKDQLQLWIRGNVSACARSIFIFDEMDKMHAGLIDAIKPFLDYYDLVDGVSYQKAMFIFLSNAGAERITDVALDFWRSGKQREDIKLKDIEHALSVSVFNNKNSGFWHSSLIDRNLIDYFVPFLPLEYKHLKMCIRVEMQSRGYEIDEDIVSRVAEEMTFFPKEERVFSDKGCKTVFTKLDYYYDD
Sequence of NADPH oxidase 2 (Homo sapiens) (P04839 whole entry, looked up): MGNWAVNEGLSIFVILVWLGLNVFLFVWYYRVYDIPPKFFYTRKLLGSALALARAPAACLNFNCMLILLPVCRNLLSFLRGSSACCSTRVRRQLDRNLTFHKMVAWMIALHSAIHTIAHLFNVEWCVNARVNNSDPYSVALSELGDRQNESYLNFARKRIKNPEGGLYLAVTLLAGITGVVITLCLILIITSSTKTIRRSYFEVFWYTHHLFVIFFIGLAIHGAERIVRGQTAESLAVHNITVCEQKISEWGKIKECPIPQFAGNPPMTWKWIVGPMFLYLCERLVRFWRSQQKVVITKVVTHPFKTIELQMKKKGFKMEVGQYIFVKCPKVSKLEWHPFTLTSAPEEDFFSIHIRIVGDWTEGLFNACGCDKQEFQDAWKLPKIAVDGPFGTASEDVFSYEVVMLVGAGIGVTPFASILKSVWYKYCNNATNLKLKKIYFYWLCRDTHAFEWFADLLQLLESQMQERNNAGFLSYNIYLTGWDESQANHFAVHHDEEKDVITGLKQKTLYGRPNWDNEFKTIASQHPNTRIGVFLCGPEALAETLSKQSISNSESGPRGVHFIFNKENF
Sequence of Streptavidin (Streptomyces avidinii) (P22629 whole entry, looked up): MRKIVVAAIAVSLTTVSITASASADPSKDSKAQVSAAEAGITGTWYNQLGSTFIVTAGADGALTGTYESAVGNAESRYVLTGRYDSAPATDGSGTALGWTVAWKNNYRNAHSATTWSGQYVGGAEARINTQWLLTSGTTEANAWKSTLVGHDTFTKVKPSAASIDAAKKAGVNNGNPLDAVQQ
Sequence of NADPH oxidase 4 (Homo sapiens) (Q9NPH5 whole entry, looked up): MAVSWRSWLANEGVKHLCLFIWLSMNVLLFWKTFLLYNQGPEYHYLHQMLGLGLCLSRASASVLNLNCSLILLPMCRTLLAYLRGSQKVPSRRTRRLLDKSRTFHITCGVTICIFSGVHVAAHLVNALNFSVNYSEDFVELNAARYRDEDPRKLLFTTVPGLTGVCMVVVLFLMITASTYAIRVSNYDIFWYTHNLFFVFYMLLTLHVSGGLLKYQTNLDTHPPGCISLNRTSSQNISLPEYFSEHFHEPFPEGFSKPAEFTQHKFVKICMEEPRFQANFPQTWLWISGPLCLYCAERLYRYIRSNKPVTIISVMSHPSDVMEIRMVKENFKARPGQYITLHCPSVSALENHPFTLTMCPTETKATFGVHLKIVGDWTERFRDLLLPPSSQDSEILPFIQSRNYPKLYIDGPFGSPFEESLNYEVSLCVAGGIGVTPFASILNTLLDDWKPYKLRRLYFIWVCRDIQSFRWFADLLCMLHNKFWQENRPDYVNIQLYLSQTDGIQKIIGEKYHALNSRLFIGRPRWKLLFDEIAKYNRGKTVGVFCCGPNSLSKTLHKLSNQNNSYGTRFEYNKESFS

| Compound | composite z-score [1] | z-score [2] | z-score [3] | z-score [4] | z-score [5] | composite z-score [6] | composite z-score [7] | composite z-score (Torsin-1A (Homo sapiens) [8]) | composite z-score (Torsin-1A (Homo sapiens) [9]) | composite z-score [10] | z-score [11] | composite z-score [12] | z-score [13] | z-score [14] | z-score [15] | z-score [16] | z-score [17] | z-score [18] | z-score [19] | z-score [20] |
| --- | --- | --- | --- | --- | --- | --- | --- | --- | --- | --- | --- | --- | --- | --- | --- | --- | --- | --- | --- | --- |
| Cc1cc2c(nc1C)CCCCN2CC(C)ON=C1[C@H]2CCn3c(=O)n(-c4ccccc4)c(=O)n3[C@H]2[C@H](O)[C@@H]2O[C@H]12 (stereo not given in full) | 0.384 | -0.299 (inactive) | 0.888 (inactive) | -1.21 (inactive) | -0.379 (inactive) | -0.251 | -0.125 | -0.0459 | -0.136 | 0.829 | 1.03 (inactive) | -0.0536 | 0.683 (inactive) | 0.0165 (inactive) | 0.417 (inactive) | 0.122 (inactive) | 0.0162 | -1.86 (inactive) | -0.0659 (inactive) | 0.168 |
| CC(C)=CCCC(C)=CCON=C1C[C@@H](O)[C@@H](O)[C@@H]2[C@@H]3C(=O)N(Cc4ccccc4)C(=O)[C@@H]3CC[C@@H]12 | 0.292 | 0.18 (inactive) | 0.603 (inactive) | -0.478 (inactive) | -0.0093 (inactive) | -0.0277 | -0.157 | 0.925 | 0.293 | 1.88 | -0.0866 (inactive) | -0.241 | 0.391 (inactive) | 0.239 (inactive) | 0.0336 (inactive) | -0.0646 (inactive) | -0.444 | 0.0415 (inactive) | 0.836 (inactive) | -0.0355 |
| CCOC(=O)[C@H](CC(C)C)NC(=O)CCC1CC(OC(=O)NCc2ccc3c(c2)OCO3)CC2(CCCC(COC(=O)NCC(c3ccccc3)c3ccccc3)O2)O1 (stereo not given in full) | 0.222 | -0.356 (inactive) | -0.187 (inactive) | 0.111 (inactive) | 1.67 (inactive) | -0.201 | -0.0405 | 0.0929 | 0.351 | 1.77 | 0.0056 (inactive) | -0.106 | 2.08 (inactive) | 0.316 (inactive) | -0.532 (inactive) | -0.071 (inactive) | -0.438 | -0.312 (inactive) | 1.03 (inactive) | 0.698 |
| CC(C)CON=C1[C@H]2CCn3c(=O)n(Cc4cc5c(cc4Cl)OCO5)c(=O)n3[C@H]2[C@H](O)[C@@H]2O[C@H]12 | 0.26 | -2.89 (inactive) | 0.376 (inactive) | 1.87 (inactive) | 0.819 (inactive) | 1.49 | -0.0332 | 1.39 | 0.49 | 0.504 | -1.41 (inactive) | 0.0004 | 0.292 (inactive) | -1.05 (inactive) | 0.599 (inactive) | -2.22 (inactive) | 0.261 | 0.42 (inactive) | 0.223 (inactive) | -0.799 |
| C[C@H]1CC[C@H]2C(=O)OC(CO)CN2[C@@H]1c1ccc(Br)cc1 (stereo not given in full) | 0.0096 | 0.131 (inactive) | -1.21 (inactive) | -0.527 (inactive) | -1.43 (inactive) | -0.281 | -0.253 | 0.21 | 0.002 | 0.661 | -0.565 (inactive) | -0.0918 | 0.382 (inactive) | 0.675 (inactive) | 0.647 (inactive) | 0.223 (inactive) | -0.42 | 0.923 (inactive) | -1.15 (inactive) | 0.324 |
| CC(C)(C)N1C(=O)[C@H]2[C@H]3[C@H](O)[C@H](O)CC(=O)[C@H]3CC[C@H]2C1=O | -0.0509 | -1.06 (inactive) | 0.925 (inactive) | 0.62 (inactive) | 0.95 (inactive) | -0.0955 | -0.0405 | 0.128 | 0.29 | 0.696 | -0.714 (inactive) | -0.144 | -0.0882 (inactive) | 0.499 (inactive) | -0.933 (inactive) | 0.183 (inactive) | 1.23 | 1.22 (inactive) | -1.36 (inactive) | 0.0957 |
| Cn1c(=O)n2n(c1=O)[C@H]1[C@H](O)[C@@H]3O[C@@H]3C(=NOCc3ccccc3)[C@H]1CC2 | -0.279 | 0.637 (inactive) | -0.53 (inactive) | -0.0211 (inactive) | 0.383 (inactive) | -0.178 | -0.183 | -0.223 | 0.0523 | 0.378 | -0.022 (inactive) | -0.0501 | -0.347 (inactive) | 0.0184 (inactive) | -0.432 (inactive) | 0.206 (inactive) | -0.807 | 0.265 (inactive) | 0.456 (inactive) | 0.632 |
| CC(C)=CCCC(C)=CCON=C1C[C@@H](O)[C@@H](O)[C@@H]2[C@@H]3C(=O)N(c4ccc(F)cc4F)C(=O)[C@@H]3CC[C@H]12 | -0.112 | -5.27 (inactive) | -0.206 (inactive) | -1.2 (inactive) | -0.358 (inactive) | 0.0534 | -0.0178 | -0.37 | 0.171 | 1.01 | -0.061 (inactive) | 0.173 | 13.7 (active) | 0.545 (inactive) | 2.8 (inactive) | -0.87 (inactive) | -0.0997 | -0.0501 (inactive) | -1.83 (inactive) | -4.58 |
